Most compounds without a hit are left out; they make up all but 10% or so of the library.
Six1-Eya2 blk: Six1/Eya2 interaction inhibition; AlphaScreen GST-Six1/His-Eya2 binding, biochemical; hits give low values; activity change, % (test concentration not listed); 360,000 tested, 0.56% active; in the data active means activity change below about -65%; inconclusive means mostly about -30% to -63%; further: on the % scale 0 is the no-effect control and ±100 the full control effect
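AlphaScreen luminescence read after one hour at 37 °C in darkness. Pin-transferred compounds met GST-Six1 and His-Eya2 protein (5X stock 250 nM/500 nM) plus glutathione donor and Ni-chelate acceptor beads (5X, 50 ug/mL).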
HP1b binding inh: blocks HP1-beta chromodomain binding to methylated histone tails; P83916; 390,000 tested, 0.56% active; Potency, µM (top dose mostly 114 µM), inactives show top-dose activity change, negative = inhibition, usual class: inhibitors; AlphaScreen HP1-beta / biotin-H3K9me3 peptide binding; AID 540317; further: potency means the concentration at half of the fitted maximal effect; nearly all actives have a fitted effect of over 70% in size
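AlphaScreen: HP1-beta (50 nM) preformed 30 min with biotin-H3(1-18)K9me3 peptide (50 nM) in PBS pH 7.4, 0.01% Tween-20. Compound added for 30 min at RT, then streptavidin donor/nickel chelate acceptor beads (10 ug/mL) for 30 min.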
JMJD2A Tudor: blocks the human JMJD2A Tudor domain. O75164. AlphaScreen JMJD2A-Tudor / H3K4me3 peptide binding. Potency, µM (series often up to 114 µM), inactives show at the highest dose activity change, negative = inhibition, actives largely listed as inhibitors. 390,000 tested, 4.4% active. AID 504339; further: potency means the concentration at half of the fitted maximal effect; on the % scale 0 is the no-effect control and ±100 the full control effect; nearly all actives have a fitted effect of over 50% in size
G9a block: inhibitors of human histone lysine methyltransferase G9a; G9a H3K9 monomethylation, AlphaScreen, 2 h; Q96KQ7; AID 504332; 350,000 tested, 8.8% active; Potency, µM (series often up to 102 µM), inactives show top-dose activity, negative = inhibition, hits mostly inhibitors; further: potency means the concentration at half of the fitted maximal effect; on the % scale 0 is the no-effect control and ±100 the full control effect; nearly all actives have a fitted effect of over 75% in size
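Using a bead-based AlphaScreen, monomethylated H3K9 product from 2 h room-temperature reactions (G9a 20 nM, peptide 500 nM, SAM 20 uM) was detected with 0.5 ug/mL rabbit anti-H3K9me1 antibody.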
CtBP-E1A inh: inhibitors of CtBP/E1A interaction | 340,000 tested, 0.49% active | AlphaScreen GST-E1A/His-CtBP binding, 1536-well; hits give low values | activity change, % (test concentration not listed); in the data active means activity change below about -65%; inconclusive means mostly about -30% to -63%; further: on the % scale 0 is the no-effect control and ±100 the full control effect
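Steps: dispense buffer (Tris pH 8.0, NaCl 300 mM, TCEP 1 mM, BSA, Tween 20); add 5X protein mix (GST-E1A, His-CtBP, 125 nM each); pin 23 nL compound; 2 h at 37 °C, dark; add 5X beads (50 ug/mL); 1 h; read.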
BAZ2B inh: BAZ2B (human) inhibition; AID 504333; AlphaScreen BAZ2B-H3K14Ac peptide displacement; 360,000 tested, 4.4% active; Potency, µM (top dose mostly 114 µM), for the others: at the top dose activity change, negative = inhibition, usual class: inhibitors; Q9UIF8; further: potency means the concentration at half of the fitted maximal effect; on the % scale 0 is the no-effect control and ±100 the full control effect; nearly all actives have a fitted effect of over 60% in size
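Multi-concentration screen (max 110 uM) measuring displacement of acetylated histone H3 peptide from BAZ2B by AlphaScreen, using 50 nM protein, 50 nM peptide and 10 ug/mL streptavidin donor plus Ni-chelate acceptor beads.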
* hit, by the source's call; [ ] = dose if it differs, or a comment. Unless noted, the call rests on the fitted dose curve; in most records, active means well fitted inhibition curve with a large enough effect; inconclusive means small, poorly fitted or top-dose-only effect; inactive means no such curve, though single readings can be large or run the other way.

For CC(OC(=O)C1CCN(S(=O)(=O)c2ccc(F)cc2)CC1)C(=O)NC1CCCCC1C (stereo not drawn) the results were Six1-Eya2 blk 0, HP1b binding inh 7%, JMJD2A Tudor -14%, G9a block 1%[59 µM], CtBP-E1A inh 3 and BAZ2B inh -3%.
For COc1cc(C)c(NC(=S)NCCCN2CCOCC2)cc1OC the results were Six1-Eya2 blk 3, HP1b binding inh 26%, JMJD2A Tudor -3%[57.1 µM], G9a block 35µM*, CtBP-E1A inh 8 and BAZ2B inh -19%.
Screening O=C(O)CNc1cccc(-c2nn3c(=O)cc(N4CCNCC4)nc3s2)c1 returned JMJD2A Tudor -18%.
CCCCCCCNC1=CC(=O)CC(c2ccco2)C1 (stereo not drawn) was read as Six1-Eya2 blk -6, HP1b binding inh -19%, JMJD2A Tudor 50µM*, G9a block inconclusive, CtBP-E1A inh 3 and BAZ2B inh inconclusive.
`CC(C)(C)C(=O)NCCCC(=O)O` gave G9a block 5%[12.7 µM].
Screening COc1cc(NC(=O)CCCc2c[nH]c3ccccc23)cc(OC)c1 returned Six1-Eya2 blk 8, HP1b binding inh -14%, JMJD2A Tudor inconclusive, G9a block -18%[59 µM] and BAZ2B inh inconclusive.
COc1ccc(Cn2cc(CN3CC(N4CC=CC4)CS3(=O)=O)nn2)cc1 (stereo not drawn) was read as Six1-Eya2 blk -7 and CtBP-E1A inh 4.
CCOC(=O)c1c(-c2ccc(F)cc2)csc1NC(=O)CCN1CCOCC1 was read as Six1-Eya2 blk -8, HP1b binding inh inconclusive, JMJD2A Tudor 1.8µM*, G9a block 8.9µM*, CtBP-E1A inh -2 and BAZ2B inh 40µM*.
For O=C(NC(=S)Nc1ccc(Cl)c(C(=O)O)c1)c1cccc(COc2ccccc2)c1 the results were Six1-Eya2 blk -6, HP1b binding inh -18%, JMJD2A Tudor inconclusive, G9a block 4%, CtBP-E1A inh -18 and BAZ2B inh 1%.
For Cc1ccc(C)c(OCCCC(=O)Nc2ccccc2C(N)=O)c1 the results were Six1-Eya2 blk -3, HP1b binding inh 26%, JMJD2A Tudor -22%, G9a block 50µM* and BAZ2B inh 7%.
`CCOc1cc(CNCCc2ccc(S(N)(=O)=O)cc2)ccc1OCC(=O)NC1CCCCC1` gave Six1-Eya2 blk inconclusive, HP1b binding inh 19%, JMJD2A Tudor -17%, G9a block -48%[59 µM], CtBP-E1A inh -4 and BAZ2B inh 0%.
Screening CC(C)n1c(=O)nc(-c2ccccc2)c2cc3c(cc21)OCO3 returned Six1-Eya2 blk 4 and CtBP-E1A inh -4.
CC(C)Cn1c(N)c(C(=O)COC(=O)c2cnc(Cl)c(Cl)c2)c(=O)n(C)c1=O was read as Six1-Eya2 blk -19, HP1b binding inh 55%, JMJD2A Tudor 0%, G9a block -21%, CtBP-E1A inh -17 and BAZ2B inh -21%.
COc1cc(OC)c(Nc2cc(C)nc3ncnn23)cc1Cl was read as HP1b binding inh 17%, JMJD2A Tudor -17%, G9a block 11µM* and BAZ2B inh -3%.
Screening COCCSc1nc2c(c(=O)[nH]c(=O)n2C)n1CCCc1ccccc1 returned Six1-Eya2 blk 5, HP1b binding inh -24%, JMJD2A Tudor -16%, CtBP-E1A inh -10 and BAZ2B inh 5%.
CC(=O)N1CCc2cc(S(=O)(=O)NC(Cc3ccccc3)C(=O)O)ccc21 (stereo not drawn) was read as Six1-Eya2 blk 0, HP1b binding inh 32%, JMJD2A Tudor 8%, G9a block -15%, CtBP-E1A inh 5 and BAZ2B inh -24%.
Screening CC1(C(=O)Nc2cccc(NS(C)(=O)=O)c2)CCN1Cc1ccccc1OC(F)F (stereo not drawn) returned Six1-Eya2 blk -3 and CtBP-E1A inh 3.
`Cc1ccc(NC(=O)c2sc3nc4c(cc3c2N)CN(Cc2ccccc2)CC4)cc1` gave HP1b binding inh 75%, JMJD2A Tudor -23%, G9a block -38%[59 µM] and BAZ2B inh -2%.
For CCC(=O)c1ccc(OCC(=O)OCC(=O)Nc2sccc2C(N)=O)cc1 the results were Six1-Eya2 blk -1, HP1b binding inh 21%, JMJD2A Tudor -16%, G9a block 7%, CtBP-E1A inh -6 and BAZ2B inh -22%.
Screening Cc1nn(-c2ccccc2)c(Cl)c1C(=O)OCC(=O)NCCc1ccc(S(N)(=O)=O)cc1 returned Six1-Eya2 blk -20, HP1b binding inh 21%, JMJD2A Tudor -17%, G9a block 50µM*, CtBP-E1A inh -5 and BAZ2B inh -24%.
For CN(C)CCCN(Cc1cc2cc3c(cc2[nH]c1=O)OCO3)C(=S)Nc1cccc(Cl)c1 the results were Six1-Eya2 blk -1, HP1b binding inh -1%, JMJD2A Tudor inconclusive, G9a block 50µM*, CtBP-E1A inh 1 and BAZ2B inh -39%.
Screening O=Cc1ccc(OC(=O)/C=C/c2ccccc2)cc1 returned Six1-Eya2 blk inconclusive, HP1b binding inh 17%, JMJD2A Tudor 0%, G9a block 4%, CtBP-E1A inh -94* and BAZ2B inh 6%.
For COC(=O)c1c(C(=O)OC)c2c(-c3ccccc3)cc3cccc1n32 the results were Six1-Eya2 blk 68 and CtBP-E1A inh 17.
For Oc1cccc(Nc2ccccc2)c1 the results were Six1-Eya2 blk 2, HP1b binding inh -9%, JMJD2A Tudor -31%, G9a block -4%[0.501 µM], CtBP-E1A inh -11 and BAZ2B inh inconclusive.
`c1ccc(C(c2nnnn2C2CCCC2)N2CCCCCC2)nc1` (stereo not drawn) gave Six1-Eya2 blk -6, HP1b binding inh 7%, JMJD2A Tudor 50µM*, G9a block 28µM*, CtBP-E1A inh -4 and BAZ2B inh 50µM*.

Screening results deposited in PubChem BioAssay by National Center for Advancing Translational Sciences (NCATS).
